The values that follow come from PubChem BioAssay AID743279 (National Center for Advancing Translational Sciences (NCATS), 2014).

The campaign covered roughly 360,000 compounds. About 17,000 (4.7%) were called active. Another 5% or so got no clear call; they are omitted. For the sample, actives were picked, then their nearest neighbours and some compounds at random. Unmarked numbers belong to inactive results. No stated cut-off is given here; in the data, active means activity change below about -50%; inconclusive means mostly about -30% to -49%; inactive means weaker than that.
On the % scale 0 is the no-effect control and ±100 the full control effect.

A short description of the test: qHTS for Inhibitors of Inflammasome Signaling: IL-1-beta AlphaLISA Primary Screen. Particulars: THP-1 LPS/ATP IL-1B secretion, 16 h; at 57.5 µM, hits give low values. Summed up: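 Secreted IL-1B measured by AlphaLISA bead assay after 16 h compound exposure of THP-1 cells; compounds (final up to 57.5 uM) added 1 h before LPS (250 ng/mL) and ATP (1.25 mM) stimulation; lower signal means less secretion.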
For the compound `O=C(C(Cl)Cl)N1CCN(c2ccccn2)CC1`, the activity change was 1.16%.
As for `COc1ccc(/C=C2/C(=O)N(c3ccccc3)N=C2C)c(OC)c1`, the activity change is -9.74%.
As for `Cc1ccc(OCC(=O)Nc2ccc(NC(=O)c3cccs3)cc2)c(C)c1`, the activity change was -1.3%.
As for `CCOCCCN(C)C1CCN(C(=O)c2oc3ccccc3c2NC(=O)COc2cccc(C)c2)CC1`, the figure is -84% (active).
In the case of `COc1ccc(C(=O)OCC(=O)NCCCc2ccccc2)cc1OC` it was 19%; in that of `COC(=O)C(NC(=O)c1ccc(OC)cc1)(Nc1ncc(S(=O)(=O)c2ccc([N+](=O)[O-])cc2)s1)C(F)(F)F` (stereo unspecified), -99.1% (active); in that of `COc1ccccc1-c1cc(NC(C)=O)c2ncc(-c3ccc(F)cc3)n2c1`, -21.1%.
In the case of `CC(=O)c1nn(-c2ccccc2)c(=Nc2ccccc2)cc1C`, the activity change is -11%.
In the case of `O=c1[nH]c2c(c(=O)n1-c1ccccc1)CCO2` it was 0%; in that of `CCOc1ccc(CCNC(=O)Nc2ccccc2)cc1OCC`, 30.9%.
As for `O=C(OC(C(=O)NC1CCCC1)c1ccc(F)cc1)c1ccno1` (stereo unspecified), the figure is -4.45%.
As for `COc1ccc(-c2csc3nc(-c4ccccc4F)oc(=O)c23)cc1OC`, the figure is -84.4% (active); as for `O=C(NCc1ccccc1)C1c2ccccc2OCC(=O)N1CCCN1CCOCC1` (stereo unspecified), 89.8%; as for `COc1ccc(C2CC(c3cccs3)=NN2C(=O)CSc2nncs2)cc1OC` (stereo unspecified), -14.9%.
Consider `CC(=NNC(N)=O)C1CC2CCC1CC2` (stereo unspecified), for which the activity change is -5.84%.
Turning to `C=CCn1c(=N)n(CC(O)COc2ccc(OC)cc2)c2ccccc21` (stereo unspecified), the activity change was -22.5%.
As for `CC1Cc2ccccc2N1S(=O)(=O)c1cccc(C(=O)NCC(c2ccco2)N2CCCC2)c1` (stereo unspecified), the figure is -6.87%.
As for `CC(=O)Nc1ccc(-c2cn3cccnc3n2)cc1`, the activity change was -2.21%.
As for `Nc1c(C(=O)c2cccs2)sc2nsc(SCCN3CCCCC3)c12`, the figure is -95.7% (active); as for `O=C(COc1ccc(Br)cc1F)NCC1(N2CCCCC2)CCCCC1`, -9.53%.
In the case of `Cc1ccccc1-c1cc(C(=O)NCC2CC2)n(CC2CC(c3cccnc3)=NO2)n1` (stereo unspecified) it was -18.9%; in that of `O=C(Nc1ccc(N2CCOCC2)cc1)c1cccc2c(-c3ccc(F)c(F)c3)coc12`, -5%.
In the case of `O=S(=O)(NCc1ccco1)c1cnc(Cl)c(Cl)c1` it was -67.1% (active).
With `CC1(C(=O)Nc2cccc3c2CCCC3)CCN1C(=O)CCc1ccc(Cl)cc1Cl` (stereo unspecified), the activity change is -9.96%.
In the case of `O=c1[nH]c(=S)[nH]c(O)c1/C=C1\C=Nc2ccccc21` it was -3.38%; in that of `O=C(CSc1cccc[n+]1[O-])c1ccc(Cl)cc1`, -5.03%; in that of `CCCN1CCn2c3c(c4cc(Br)ccc42)CCCC31` (stereo unspecified), 42.1%.
In the case of `CCCCCCSc1ccc([C@@H]2[C@H]3C(=O)N(CC)C(=O)[C@H]3[C@]3(C(=O)OC)CCCCN23)cc1` it was 144%; in that of `CCN(CC)P(=O)(Nc1ccc(SC(F)F)cc1)c1ccc(N(C)C)cc1NC(=O)c1ccco1` (stereo unspecified), -50.2% (active).
Take `COc1cc(NC(=O)Nc2ccc(C)cc2)cc([N+](=O)[O-])c1`: the activity change is -21%.
For `COc1cc(OC)cc(C(=O)N[C@H](C(=O)OCC(=O)NC(C)c2ccccc2)C(C)C)c1` (stereo partly specified), the activity change is 0%.
Consider `O=S(=O)(Nc1ccc2ccccc2c1)N1CCCCC1`, for which the activity change is -5.44%.
As for `O=C(Nc1ccccc1)C1CC(=O)n2c(nc3ccccc32)N1` (stereo unspecified), the figure is -5.02%.
In the case of `Cc1ccc(C)c(-n2c(SCC(=O)O)nc3sc4c(c3c2=O)CCCC4)c1`, the activity change is 0.0998%.
With `COc1ccc(/C=C2\SC(=S)N(CCCC(=O)NC3CCCC3)C2=O)cc1OC`, the activity change was 7.66%.
As for `O=C(Cc1ccc(Br)cc1)NCCc1ccccc1`, the figure is -1.81%; as for `CN1CCN(C(=O)C2=C[C@H](c3ccc4c(c3)OCO4)C[C@H](OCc3ccc(CO)cc3)O2)CC1`, -10.6%; as for `CCN1CCC2(CC1)N=C(c1ccc(F)cc1)C(=S)N2C(=O)c1ccc(C)cc1`, -115% (active).
As for `Cc1cc(NC(=O)CCC(=O)N(CC(=O)NC2CCCC2)c2ccc(F)cc2)no1`, the figure is 8.19%; as for `CC(=O)C1=C(O)C(=O)N(c2ccc(S(N)(=O)=O)cc2)C1c1ccccc1F` (stereo unspecified), 7.68%.
In the case of `C=CCOc1ccc(Cl)cc1CNCCCN1CCOCC1` it was -12.8%; in that of `Brc1ccc(OCCn2ccnc2)cc1`, -15%.
With `CC(C)(C)c1ccc(/C=C/C(=O)Nc2ncccn2)cc1`, the activity change was 0%.
Consider `CC(CCc1ccccc1)NC(=O)c1cnc(Cl)c(Cl)c1` (stereo unspecified), for which the activity change is 12.3%.
As for `c1ccc2c(c1)CSc1sccc1C2=C1CCNCC1`, the figure is -57.8% (active).
As for `O=C(Nc1ccccc1-c1nc2ccccc2[nH]c1=O)c1cccs1`, the figure is 7.39%; as for `CCc1ccc(-c2nn(-c3ccccc3C)cc2C(=O)N2CCN(C3CCS(=O)(=O)C3)CC2)cc1` (stereo unspecified), 16.7%; as for `CCOC(=O)N1CCN(C(=O)c2ccc(S(=O)(=O)Nc3cccc(C(F)(F)F)c3)cc2)CC1`, 0.178%.
As for `C#CCOCCOCCOCCNc1nc(N2CCN(C(=O)Cn3cc(CCO)nn3)CC2)nc(N2CCN(C(=O)[C@H](CCCCN)n3cc(CCCC)nn3)CC2)n1`, the figure is 2.45%; as for `CCc1ccc(NC(=O)CN2CCC(C(=O)c3ccc(OC)cc3)CC2)cc1`, -20.7%.
Turning to `C=CCOc1ccc(/C=C2/C(=O)ON=C2C)cc1OCC`, the activity change was -98.7% (active).
In the case of `Cc1ccc(S(=O)(=O)N2CCOCC2)cc1NC(=O)c1ccncc1` it was 6.64%.
In the case of `COc1ccc(-c2cc(NC=O)c3ncc(-c4cccc(C(=O)N(C)C)c4)n3c2)c(OC)c1` it was 47.4%.
As for `CCOc1cc2[nH]c(=S)n(Cc3ccc(C(=O)N4CCN(C)CC4)cc3)c(=O)c2cc1OCC`, the figure is -53.6% (active); as for `COc1ccc(S(=O)(=O)N2CCOCC2)cc1NC(=O)COc1ccccc1`, 6.58%.
Take `COc1ccc(/C=N/NC(=O)CNC(=O)c2ccc(S(=O)(=O)N3CCCC3)cc2)c(OC)c1`: the activity change was 16.6%.
